Measured values as given in PubChem BioAssay (Tox21).
A number with no mark means an inactive call. Inconclusive results are not listed. Entries that show only a call come without a potency. Activity calls are given as the source filed them. Unless noted, calls follow the shape of the dose curve; as a rule, active = well fitted curve in the direction sought with a large enough effect in the repeat runs; inconclusive = weak or mixed curves; inactive = no such curve, though single readings can be large; an effect the other way counts as inactive or inconclusive.

Experiments:
[1] = qHTS assay for small molecules that induce genotoxicity in human embryonic kidney cells expressing luciferase-tagged ATAD5 (AID 651632); also: nearly all actives have a fitted effect of over 15% in size; also: potency is read from the fitted curve at half-maximal effect
Procedure, shortened: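 Luminescence read-out: after 16 hr compound exposure at 37C, ATAD5-luciferase HEK293T cells received Amplite, 30 min RT, then CCD imaging. A rise in signal marks genotoxic stress.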

[2] = qHTS assay for small molecule agonists of the p53 signaling pathway - cell viability (AID 651633; calls by dose curve;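 also: p53RE-bla HCT reporter cells with a stable beta-lactamase p53 reporter; series mostly up to about 83 µM; nearly all actives have a fitted effect of over 30% in size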)
Procedure, shortened: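 Viability counter-read: CellTiter-Glo luminescence (30 min, room temperature) in the same p53RE-bla plates. These plates had been exposed to compounds for 16 h at 37 C.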

[3] = qHTS assay for small molecules that induce genotoxicity in human embryonic kidney cells expressing luciferase-tagged ATAD5 - cell viability (AID 651634; calls by dose curve; also: nearly all actives have a fitted effect of over 25% in size)
Procedure, shortened: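 HEK293T ATAD5-luc cells, 2,000/well; compound 15.5 hr, 37C/5% CO2; CellTiter-Fluor 30 min, 37C; fluorescence read.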

[4] = qHTS assay for small molecule disruptors of the mitochondrial membrane potential - cell viability (AID 720634; calls by dose curve;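 also: human HepG2 liver cancer cells; series mostly up to about 83 µM; nearly all actives have a fitted effect of over 20% in size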)
Procedure, shortened: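 Luminescence from CellTiter-Glo (ATP content) gave viability in HepG2 cells, read in the same wells as the MMP dye assay after 1 hr compound exposure at 37 C.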

[5] = qHTS assay for small molecule disruptors of the mitochondrial membrane potential (AID 720635); also: potency is read from the fitted curve at half-maximal effect
Procedure, shortened: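 Mitochondrial membrane potential tracked with Mito-MPS dye, red aggregates (ex 540/em 590 nm) against green monomers (ex 490/em 535 nm). Compound treatment 1 hr at 37C, dye 30 min in HepG2.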

[6] = qHTS assay to test for compound auto fluorescence at 590 nm (red) in HepG2 cells (AID 720674)
Procedure, shortened: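 1 hr compound incubation on HepG2 cells, 37 C, 5% CO2; plate read ex 540 nm / em 590 nm; intensities reported as Rose Bengal sodium equivalents.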

[7] = qHTS assay to test for compound auto fluorescence at 535 nm (green) in HepG2 cells (AID 720675)
[8] = qHTS assay to test for compound auto fluorescence at 460 nm (blue) in HEK293 cells (AID 720678)
Procedure, shortened: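 Auto fluorescence in the blue band was quantified as triamterene equivalency. HEK293 cells were seeded at 2,000/well, dosed after a 4-5 hr attachment, and kept overnight at 37C before the 405/460 nm reading.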

[9] = qHTS assay to test for compound auto fluorescence at 590 nm (red) in HEK293 cells (AID 720679)
Procedure, shortened: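 Autofluorescence equivalency to Rose Bengal sodium, 540/590nm, in HEK293 cells exposed overnight to 23 nL compound per well.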

[10] = qHTS assay to test for compound auto fluorescence at 535 nm (green) in HEK293 cells (AID 720680)
[11] = qHTS assay to test for compound auto fluorescence at 460 nm (blue) in HEK293 cell free culture (AID 720681)
Procedure, shortened: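 Blue fluorescence (Ex 405/Em 460 nm, triamterene-equivalent) was read immediately after pin transfer of compound or DMSO into medium (DMEM, 10% FBS) without cells.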

[12] = qHTS assay to test for compound auto fluorescence at 535 nm (green) in HEK293 cell free culture (AID 720682)
Procedure, shortened: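 Measurement is a direct plate read of green fluorescence (485 nm in, 535 nm out) after compound addition to serum-supplemented DMEM lacking cells, with fluorescein used to express intensities.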

[13] = qHTS assay to test for compound auto fluorescence at 590 nm (red) in HEK293 cell free culture (AID 720683)
Procedure, shortened: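 Red-channel autofluorescence of compounds in culture medium (DMEM, 10% FBS), no cells, measured at 540/590 nm. Rose Bengal sodium is the reference fluorophore for equivalence.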

[14] = qHTS assay to test for compound auto fluorescence at 590 nm (red) in HepG2 cell free culture (AID 720684)
Procedure, shortened: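 No cells present: MEM + 10% FBS only. Compound pinned in, red label read (540/590 nm). Activity = fluorescence equivalent to Rose Bengal sodium.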

[15] = qHTS assay to test for compound auto fluorescence at 460 nm (blue) in HepG2 cell free culture (AID 720685)
Procedure, shortened: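 Cell-free plates of MEM plus 10% FBS received 23 nL compound or DMSO vehicle; blue-channel (405/460 nm) intensity scored against triamterene as reference fluorophore.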

[16] = qHTS assay to test for compound auto fluorescence at 535 nm (green) in HepG2 cell free culture (AID 720686)
[17] = qHTS assay to test for compound auto fluorescence at 460 nm (blue) in HepG2 cells (AID 720687)
Procedure, shortened: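 Blue-channel autofluorescence (Ex/Em 405/460 nm, triamterene-equivalent) was measured after 1 hr compound exposure at 37 C, 5% CO2. Cells were HepG2, plated overnight at 37 C in MEM plus 10% FBS.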

[18] = qHTS assay for small molecule agonists of the p53 signaling pathway (AID 651631; calls by dose curve; also: nearly all actives have a fitted effect of over 15% in size)
Procedure, shortened: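 Quantitative high-throughput format: 4,000 p53RE-bla HCT-116 cells/well, 5 h pre-incubation, 16 h compound exposure at 37 °C, 2 h room-temperature substrate step, fluorescence intensity measured.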

[19] = target: Glucocorticoid receptor (Homo sapiens) (UniProt P04150); test: qHTS assay to identify small molecule agonists of the glucocorticoid receptor (GR) signaling pathway (AID 720691; active = well fitted activation curve with a large enough effect in the signal ratio in the repeat runs, not every such curve was filed as active; the % refers to the signal ratio)
Procedure, shortened: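 HeLa GR-bla reporter line; cells pre-incubated 4 h, compound in DMSO 18 h at 37 C; LiveBLAzer B/G FRET substrate 2 h RT; fluorescence intensity read-out.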

[20] = target: Glucocorticoid receptor (Homo sapiens) (UniProt P04150); test: qHTS assay to identify small molecule antagonists of the glucocorticoid receptor (GR) signaling pathway (AID 720692; active = well fitted inhibition curve with a large enough effect in the signal ratio in the repeat runs, not every such curve was filed as active; the % refers to the signal ratio)
Procedure, shortened: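 Read-out: beta-lactamase FRET substrate fluorescence, 2 h at room temperature, in HeLa cells stably carrying a GRE-driven bla reporter. Compounds were co-incubated with 5 nM dexamethasone agonist (final) for 18 h at 37 C.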

Glucocorticoid receptor (Homo sapiens), sequence (P04150 whole entry, looked up): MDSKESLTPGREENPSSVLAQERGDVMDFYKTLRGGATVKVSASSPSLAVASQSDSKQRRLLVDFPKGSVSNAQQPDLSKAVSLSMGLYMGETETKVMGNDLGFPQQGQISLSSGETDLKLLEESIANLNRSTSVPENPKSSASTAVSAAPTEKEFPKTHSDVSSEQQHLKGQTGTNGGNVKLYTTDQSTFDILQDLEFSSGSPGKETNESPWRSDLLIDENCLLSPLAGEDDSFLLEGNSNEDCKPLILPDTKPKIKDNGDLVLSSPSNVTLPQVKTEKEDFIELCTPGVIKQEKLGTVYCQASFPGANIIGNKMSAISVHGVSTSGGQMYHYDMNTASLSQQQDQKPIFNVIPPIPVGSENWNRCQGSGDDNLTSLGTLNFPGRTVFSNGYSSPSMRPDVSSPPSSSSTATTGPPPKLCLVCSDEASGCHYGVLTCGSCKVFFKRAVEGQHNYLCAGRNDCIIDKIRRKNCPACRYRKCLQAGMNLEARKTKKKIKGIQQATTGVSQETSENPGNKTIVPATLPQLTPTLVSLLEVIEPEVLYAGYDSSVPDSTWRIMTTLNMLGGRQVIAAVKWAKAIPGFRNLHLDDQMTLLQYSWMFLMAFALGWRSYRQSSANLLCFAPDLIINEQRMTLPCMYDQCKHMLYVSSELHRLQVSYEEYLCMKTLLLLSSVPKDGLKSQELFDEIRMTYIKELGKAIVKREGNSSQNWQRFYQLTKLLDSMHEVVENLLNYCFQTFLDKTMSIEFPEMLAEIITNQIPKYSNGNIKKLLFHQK

## CCCCOCC(C)OCC(C)O (stereo not drawn)
[1]
  Potency: inactive
[2]
  Potency: inactive
[3]
  Potency: inactive
[4]
  Potency: inactive
[5]
  Potency: inactive
[6]
  outcome: inactive
[7]
  outcome: inactive
[8]
  Potency: inactive
[9]
  outcome: inactive
[10]
  outcome: inactive
[11]
  Potency: inactive
[12]
  outcome: inactive
[13]
  outcome: inactive
[14]
  outcome: inactive
[15]
  Potency: inactive
[16]
  outcome: inactive
[17]
  Potency: inactive

## CCCOCC(C)OCC(C)O (stereo not drawn)
[18]
  Potency: inactive
[2]
  Potency: inactive
[3]
  Potency: inactive
[4]
  Potency: inactive
[6]
  outcome: inactive
[7]
  outcome: inactive
[8]
  Potency: inactive
[9]
  outcome: inactive
[10]
  outcome: inactive
[11]
  Potency: inactive
[12]
  outcome: inactive
[13]
  outcome: inactive
[14]
  outcome: inactive
[15]
  Potency: inactive
[16]
  outcome: inactive
[17]
  Potency: inactive
[19]
  Potency: inactive

## Fc1ccccc1-c1ccccc1
[18]
  Potency: inactive
[1]
  Potency: inactive
[2]
  Potency: inactive
[3]
  Potency: inactive
[4]
  Potency: inactive
[6]
  outcome: inactive
[8]
  Potency: inactive
[9]
  outcome: inactive
[10]
  outcome: inactive
[11]
  Potency: inactive
[12]
  outcome: inactive
[14]
  outcome: inactive
[15]
  Potency: inactive
[16]
  outcome: inactive
[17]
  Potency: inactive
[19]
  Potency: inactive
[20]
  Potency: inactive

## CC(C=O)Cc1ccc(C(C)C)cc1 (stereo not drawn)
[18]
  Potency: inactive
[1]
  Potency: inactive
[2]
  Potency: inactive
[3]
  Potency: inactive
[4]
  Potency: inactive
[6]
  outcome: inactive
[7]
  outcome: inactive
[8]
  Potency: inactive
[9]
  outcome: inactive
[10]
  outcome: inactive
[11]
  Potency: inactive
[12]
  outcome: inactive
[14]
  outcome: inactive
[15]
  Potency: inactive
[16]
  outcome: inactive
[17]
  Potency: inactive
[19]
  Potency: inactive
[20]
  Potency: inactive

## OCCCCCCO
[18]
  Potency: inactive
[1]
  Potency: inactive
[2]
  Potency: inactive
[3]
  Potency: inactive
[4]
  Potency: inactive
[6]
  outcome: inactive
[8]
  Potency: inactive
[9]
  outcome: inactive
[10]
  outcome: inactive
[11]
  Potency: inactive
[12]
  outcome: inactive
[13]
  outcome: inactive
[14]
  outcome: inactive
[15]
  Potency: inactive
[16]
  outcome: inactive
[17]
  Potency: inactive
[19]
  Potency: inactive

## CO
[18]
  Potency: inactive
[2]
  Potency: inactive
[3]
  Potency: inactive
[6]
  outcome: inactive
[7]
  outcome: inactive
[8]
  Potency: inactive
[9]
  outcome: inactive
[10]
  outcome: inactive
[11]
  Potency: inactive
[12]
  outcome: inactive
[13]
  outcome: inactive
[14]
  outcome: inactive
[15]
  Potency: inactive
[16]
  outcome: inactive
[17]
  Potency: inactive

## COc1ccc(N=[N+]([O-])c2ccc(OC)cc2)cc1
[18]
  Potency: inactive
[1]
  Potency: 0.136 µM (active)
[2]
  Potency: inactive
[3]
  Potency: inactive
[5]
  Potency: 27 µM (active)
[6]
  outcome: inactive
[7]
  outcome: inactive
[8]
  Potency: inactive
[9]
  outcome: inactive
[10]
  outcome: inactive
[11]
  Potency: inactive
[12]
  outcome: inactive
[13]
  outcome: inactive
[14]
  outcome: inactive
[15]
  Potency: inactive
[16]
  outcome: inactive
[17]
  Potency: inactive
[19]
  Potency: inactive

## OCc1ccccn1
[18]
  Potency: inactive
[1]
  Potency: inactive
[2]
  Potency: inactive
[3]
  Potency: inactive
[4]
  Potency: inactive
[6]
  outcome: inactive
[8]
  Potency: inactive
[9]
  outcome: inactive
[10]
  outcome: inactive
[11]
  Potency: inactive
[12]
  outcome: inactive
[13]
  outcome: inactive
[14]
  outcome: inactive
[15]
  Potency: inactive
[16]
  outcome: inactive
[17]
  Potency: inactive
[19]
  Potency: inactive
[20]
  Potency: inactive

## CCCCCC[C@@H](CCC)C(=O)O
[1]
  Potency: inactive
[2]
  Potency: inactive
[3]
  Potency: inactive
[4]
  Potency: inactive
[5]
  Potency: inactive
[6]
  outcome: inactive
[7]
  outcome: inactive
[8]
  Potency: inactive
[9]
  outcome: inactive
[10]
  outcome: inactive
[11]
  Potency: inactive
[12]
  outcome: inactive
[13]
  outcome: inactive
[14]
  outcome: inactive
[15]
  Potency: inactive
[16]
  outcome: inactive
[17]
  Potency: inactive

## Cc1ccc(Nc2ccc(O)c3c2C(=O)c2ccccc2C3=O)cc1
[18]
  Potency: inactive
[1]
  Potency: inactive
[2]
  Potency: inactive
[3]
  Potency: inactive
[6]
  outcome: inactive
[7]
  outcome: inactive
[8]
  Potency: inactive
[9]
  outcome: inactive
[10]
  outcome: inactive
[11]
  Potency: inactive
[12]
  outcome: inactive
[13]
  outcome: inactive
[14]
  outcome: inactive
[15]
  Potency: inactive
[16]
  outcome: inactive
[17]
  Potency: inactive

## CCCCCCCCC=O
[18]
  Potency: inactive
[1]
  Potency: inactive
[2]
  Potency: inactive
[3]
  Potency: inactive
[4]
  Potency: inactive
[6]
  outcome: inactive
[7]
  outcome: inactive
[8]
  Potency: inactive
[9]
  outcome: inactive
[10]
  outcome: inactive
[11]
  Potency: inactive
[12]
  outcome: inactive
[14]
  outcome: inactive
[15]
  Potency: inactive
[16]
  outcome: inactive
[17]
  Potency: inactive
[19]
  Potency: inactive
[20]
  Potency: inactive

## c1ccc(SCCSc2ccccc2)cc1
[18]
  Potency: inactive
[2]
  Potency: inactive
[3]
  Potency: inactive
[4]
  Potency: inactive
[6]
  outcome: inactive
[7]
  outcome: inactive
[8]
  Potency: inactive
[9]
  outcome: inactive
[10]
  outcome: inactive
[11]
  Potency: inactive
[12]
  outcome: inactive
[13]
  outcome: inactive
[14]
  outcome: inactive
[15]
  Potency: inactive
[16]
  outcome: inactive
[17]
  Potency: inactive

## CCC(C)OC(=O)N1CCCCC1CCO (stereo not drawn)
[18]
  Potency: inactive
[1]
  Potency: inactive
[2]
  Potency: inactive
[3]
  Potency: inactive
[4]
  Potency: inactive
[6]
  outcome: inactive
[8]
  Potency: inactive
[9]
  outcome: inactive
[10]
  outcome: inactive
[11]
  Potency: inactive
[12]
  outcome: inactive
[13]
  outcome: inactive
[14]
  outcome: inactive
[15]
  Potency: inactive
[16]
  outcome: inactive
[17]
  Potency: inactive

## COCCOC(=O)CC#N
[18]
  Potency: inactive
[1]
  Potency: inactive
[2]
  Potency: inactive
[3]
  Potency: inactive
[4]
  Potency: inactive
[6]
  outcome: inactive
[8]
  Potency: inactive
[9]
  outcome: inactive
[10]
  outcome: inactive
[11]
  Potency: inactive
[12]
  outcome: inactive
[13]
  outcome: inactive
[14]
  outcome: inactive
[15]
  Potency: inactive
[16]
  outcome: inactive
[17]
  Potency: inactive
[19]
  Potency: inactive

## CN(C)N=Nc1ccccc1
[18]
  Potency: inactive
[1]
  Potency: inactive
[2]
  Potency: inactive
[4]
  Potency: inactive
[6]
  outcome: inactive
[7]
  outcome: inactive
[8]
  Potency: inactive
[9]
  outcome: inactive
[10]
  outcome: inactive
[11]
  Potency: inactive
[12]
  outcome: inactive
[13]
  outcome: inactive
[14]
  outcome: inactive
[15]
  Potency: inactive
[16]
  outcome: inactive
[17]
  Potency: inactive
